In ChEMBL document CHEMBL4513216, “Probing the Open Global Health Chemical Diversity Library for Multistage-Active Starting Points for Next-Generation Antimalarials” (ACS Infect Dis, 2020):
Screen size: about 69,000 compounds; about 8,600 (12%) showed an effect of 50% or more. Many of the other results were omitted from the sample, so strong results are more common in it than they were.

Each molecule was assayed on Plasmodium berghei (assay: Screen against P. berghei liver stage (PbLuc), transformed with Luciferase, at 10uM). Details: tested at 10 uM.
Assay type: functional, HepG2
For O=C(NC[C@H]1OC[C@@H]2CCN(c3ccccn3)C[C@@H]21)c1ccco1, the INHIBITION was -0.804%.
CC(C)c1noc(CN(Cc2cccnc2)C2CN3CCC2CC3)n1 (stereo not drawn) showed an INHIBITION of 77.5%.
CN(CCCNC(=O)C1CCc2cn[nH]c2C1)c1ccccc1 (stereo not drawn) gave an INHIBITION of 24.3%.
Work on c1cncc(N2CCCC3(CN(Cc4cccs4)CCO3)C2)c1 (stereo not drawn) yielded an INHIBITION of 63.7%.
For COCCN1CC(O)CN(C(=O)c2cccc(C(F)(F)F)c2)CC1=O (stereo not drawn), the INHIBITION was 13.1%.
Cc1csc(CN2CC[C@H]3C[C@H](C)O[C@@H]3C2)n1 showed an INHIBITION of 15.4%.
In the case of O=C(Nc1cn[nH]c1)NC1CCN(c2ccccc2OC(F)F)C1 (stereo not drawn), the INHIBITION is reported as 29.8%.
c1cn(-c2nccnc2C2CCCN(C3CCOCC3)C2)cn1 (stereo not drawn) was tested, and the INHIBITION was 18.805%.
For N#Cc1cccnc1N1CCN(C(=O)c2cccs2)CC1, the INHIBITION was 9.16%.
CCCNC(=O)C1CCCN(Cc2csc(C(C)(C)C)n2)C1 (stereo not drawn) showed an INHIBITION of -62.8%.
With Cc1cc(C)nc(N2CCC(NCCSc3nnnn3C)CC2)n1 the INHIBITION was 35.1%.
Cc1nc(C2CCCN2CC(=O)N(C)Cc2ccsc2)no1 (stereo not drawn) gave an INHIBITION of 13.3%.
Work on CCN(CC)C1COc2ccc(Br)cc2C1=O (stereo not drawn) yielded an INHIBITION of 39.7%.
O=C(NCCCF)N1CCC(n2ccc(C(F)(F)F)n2)CC1 was tested, and the INHIBITION was 36.3%.
Work on Cc1cccc(N(CC(=O)N2CCCCC2)C(=O)C2CCCO2)c1 (stereo not drawn) yielded an INHIBITION of -84.1%.
CC(=O)N1CCC2(CCCN(Cc3ccc(Cl)c(C(F)(F)F)c3)C2)C1 (stereo not drawn) showed an INHIBITION of 59.7%.
Work on CCn1ccnc1CN1CCCC1c1c(C)nn(C)c1OC (stereo not drawn) yielded an INHIBITION of 65.4%.
Work on Cc1nc(-c2noc3ccc(C(=O)NCCN4CCOCC4)cc23)cs1 yielded an INHIBITION of 46.7%.
Molecule CC(=O)N1CCCC1c1cccc(Cc2ccccc2F)n1 (stereo not drawn) has an INHIBITION of 14.8%.
CNS(=O)(=O)c1ccc(CNC(=O)N(CC(C)C)C(C)C)cc1 showed an INHIBITION of 31.2%.
Cc1ccc2cc(C(=O)N3CCC(Nc4cccnn4)CC3)[nH]c2c1 was tested, and the INHIBITION was 21.6%.
In the case of C[C@@H]1CN(Cc2cc(C3CCCCC3)no2)CC[C@@]1(O)C1CC1, the INHIBITION is reported as 63.3%.
For C[C@@H]1C(=O)NC[C@H]2CN(CCc3ccccc3)C[C@H]21, the INHIBITION was 26.6%.
With Cc1ccc(-n2cc3[nH]c(=O)n(C(C)C)n3c2=O)cc1 the INHIBITION was 0.266%.
Work on O=S1(=O)NCC2(CCN(c3ncccn3)CC2)COc2ccccc21 yielded an INHIBITION of -21.2%.
For Cc1nc(C(C)(C)NC(=O)Nc2cccc(C#N)c2)no1, the INHIBITION was -4.74%.
Work on COc1ccccc1OCCNCCn1cccn1 yielded an INHIBITION of 19.4%.
In the case of O=C([C@H]1C[C@H]2OCC[C@H]2N(C(=O)c2ccncc2)C1)N1CCCC1, the INHIBITION is reported as -23.8%.
